High-throughput results (PubChem BioAssay)
D1 antag: Antagonist of Human D 1 Dopamine Receptor: qHTS | D(1A) dopamine receptor (Homo sapiens), P21728 | HEK293 TREx D1 cells, calcium flux, dopamine EC80; hits give low values | activity change, negative = inhibition, % at 10 µM | 3.2% of 360,000 active | AID 504652, 2011; in the data active = activity change below about -30%
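Using tetracycline-induced force-coupled D1 Hek293 cells and a calcium dye, signals were followed for 180 s after compound, then for 180 s after EC80 dopamine, to detect inhibitors.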
D1 potentiator: Potentiators of Human D1 Dopamine Receptor: qHTS; D(1A) dopamine receptor (Homo sapiens), P21728; HEK293 TREx D1 cells, calcium flux, dopamine EC20 potentiation; potentiation, % at 10 µM; 0.036% of 360,000 active; in the data active = potentiation above about 30%
D1 ag: Allosteric Agonists of the Human D1 Dopamine Receptor: qHTS; D(1A) dopamine receptor (Homo sapiens), P21728; 1% of 360,000 active; activation, % at 2 µM; HEK293 T-REx D1 cells, calcium flux, agonist mode
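Tetracycline-induced HEK293 TREx D1 cells, force-coupled to calcium signalling, were dye-loaded with a no-wash calcium kit. Compound was pin-added after a 10 s baseline. Fluorescence was read kinetically at 1 cycle/s for 180 s, with calcium rises flagged as agonism.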
TRHR PAM: qHTS for Small Molecule Agonists and Allosteric Enhancers of Human TRH Receptor: Primary Screen for Enhancers | Thyrotropin-releasing hormone receptor (Homo sapiens), P34981 | TRHR cells, fluo-8 calcium fluorescence, EC20 TRH enhancement | enhancement, % at 2 µM | 0.66% of 360,000 active | AID 493056, 2011; in the data active = enhancement above about 30%
Target sequence (P34981 whole entry, looked up): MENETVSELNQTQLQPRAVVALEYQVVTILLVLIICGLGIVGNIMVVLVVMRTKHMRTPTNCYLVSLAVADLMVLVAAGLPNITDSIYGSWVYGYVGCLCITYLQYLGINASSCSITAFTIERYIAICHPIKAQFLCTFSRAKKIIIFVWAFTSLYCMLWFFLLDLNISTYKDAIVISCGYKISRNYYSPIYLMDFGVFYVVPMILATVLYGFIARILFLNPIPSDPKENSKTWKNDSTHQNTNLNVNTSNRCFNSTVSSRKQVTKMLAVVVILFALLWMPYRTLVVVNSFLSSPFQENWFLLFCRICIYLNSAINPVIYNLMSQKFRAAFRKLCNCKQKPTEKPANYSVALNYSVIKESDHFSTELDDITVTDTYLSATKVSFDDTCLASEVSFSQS
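Enhancer read-out: after compound pinning and an initial kinetic agonist-mode read, an EC20 of TRH (10 nM final) was injected and fluo-8 calcium signal (Ex 480/Em 530) followed at 1 s/cycle for 100 cycles in TRHR-expressing cells.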
TRHR ag: qHTS for Small Molecule Agonists and Allosteric Enhancers of Human TRH Receptor: Primary Screen for Agonists; TRHR cells, calcium flux fluo-8, FDSS agonist mode; activation, % at 2 µM; Thyrotropin-releasing hormone receptor (Homo sapiens), P34981; 0.18% of 360,000 active; AID 493084, 2011
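Steps: seed TRHR cells overnight; add fluo-8 no-wash Ca dye, RT 30 min–1.5 h; record 10 s baseline; pin-transfer compounds; monitor fluorescence 1 cycle/s for the agonist window. Calcium increases flag candidate agonists.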
Of the large screens only hits and unclear results are named; the others gave an inactive call. A selection: hits, their analogues and other compounds. The true share with any hit is near 4.6%. Rule as the data show it, unless noted: active = activation above about 30%; inactive = the rest.

Cc1ccc(-c2csc3nc[nH]c(=O)c23)cc1C	none
COc1cccc(-c2nc3c(C#N)c[nH]n3c2NC2CCCCC2)c1OC	none
Cn1c(SCC(=O)NCC2CCCO2)nnc1-c1ccc(S(=O)(=O)N2CCCC2)cc1 (stereo not given)	TRHR PAM 38
CC1(C)CC(C(N)=S)CCO1 (stereo not given)	D1 antag -37.0
COc1ccc(Oc2ccc(C(F)(F)F)cc2NC(=O)c2ccc(C)cc2)cc1	D1 ag 31
CCC1(c2ccc(Cl)cc2)NC(=O)N(Cc2ccc(C(=O)OC)cc2)C1=O (stereo not given)	D1 antag -31.0
COC(=O)CNC(c1ccccc1)c1cc(Br)ccc1NC(=O)c1ccccc1 (stereo not given)	none
Fc1ccc(-n2cc(CNCCc3cccnc3)c(-c3ccccc3Cl)n2)cc1	D1 ag 61.5
COc1ccc(Br)cc1CNC(=O)c1cc2ccccn2n1	none
O=C(N/N=C/c1sc(=O)n(Cc2ccc(Br)cc2)c1Cl)c1ccco1	D1 antag -48.7
CCOC(=O)c1ccc(NC(=O)c2csnn2)cc1	none
Cc1nc2ncnn2c(N2CCN(C(=O)c3cccc(F)c3)CC2)c1Cc1ccccc1	D1 antag -91
CCOC(=O)c1cc(-c2ccccc2)sc1NC(=O)CC(C)C	D1 antag -31
Cc1cc2c(s1)c1cnn(Cc3ccc(Br)cc3F)c(=O)c1n2C	none
C#CCn1c(/C=C/c2ccc(Cl)cc2)nc2ccccc21	D1 antag -36
COc1ccc(CC2(C)OC(c3ccc(C)cc3)=NN2C(C)=O)cc1 (stereo not given)	none
COc1ccc(NC(=O)C(C)Oc2ccc(/C(C)=N\O)cc2)cc1 (stereo not given)	D1 ag 51.3
Cc1ccc(CNC(=O)NCc2noc3ccc(C)cc23)cc1	none
OCCOCCOc1ccccc1OCCOCCO	D1 antag -86.1
Cc1cc(C)c([N+](=O)[O-])cc1NC(=O)CCSc1ccccc1Cl	D1 antag -35
CCOC(=O)C1=C(CN(CC)Cc2ccccc2)NC(=O)NC1c1ccc(OC(C)C)cc1 (stereo not given)	D1 antag -45
Cc1ccc(-c2nc(C(=O)NCc3ccccc3Cl)c3n2CCCCC3)cc1	none
CC1CCc2nn(CC(=O)NCCCN3CCCC3=O)cc2C1 (stereo not given)	none (no result: D1 potentiator)
COC(=O)CCC(=O)c1ccc(OC)c(Cl)c1	D1 antag -34.4
CC(C)C(=O)N1CCN(c2ccc(NC(=O)c3ccc([N+](=O)[O-])o3)cc2Cl)CC1	D1 antag -41.2
O=C(NC1=NCCS1)c1cc(-c2ccccc2)nn1-c1ccccc1	D1 antag -47
COCCNC(=O)c1ccc2c(c1)S(=O)(=O)c1cc(Cl)ccc1C2=O	none
CCCc1nnc2n1N=C(c1ccc(OC)c(OC)c1)CS2	TRHR PAM 34
COc1cc(OC)c(NC(=O)Nc2ccccc2OCc2cc(=O)n3cc(C)ccc3n2)cc1Cl	none
Cc1ccc(CCNC(=O)c2cn(C)c3ccc(S(=O)(=O)N(C)C4CCCCC4)cc3c2=O)cc1	none
COc1cc(S(=O)(=O)N2CCCN(C)CC2)ccc1NC(C)=O	TRHR PAM 30
N#Cc1c([N+](=O)[O-])cc([N+](=O)[O-])cc1S(=O)(=O)Cc1ccccc1	D1 antag -35
Cn1nc(-c2ccc3c(c2)OCCO3)c2ccccc2c1=O	D1 antag -33.9
Cc1ccc(NC(=O)COC(=O)c2ccc(S(=O)(=O)N3CCCCC3)cc2)cc1	none
CCCc1cc(C(=O)Nc2ccc(C(=O)c3ccc(C)cc3)cc2)n(C)n1	D1 antag -34.9
CCn1cc(C(=O)O)c(=O)c2cc(F)c(N3CCNCC3)cc21	D1 antag -48
NC(=O)c1ccc(NCC2COc3ccccc3O2)c([N+](=O)[O-])c1 (stereo not given)	D1 antag -37.0
CCOC(=O)c1ccc(Nc2nc3ccccc3nc2NS(=O)(=O)c2ccc(Cl)cc2)cc1	D1 antag -40.4
COc1cc(OC)c(NC(=O)Nc2cccc(OCc3cc(=O)n4ccccc4n3)c2)cc1Cl	D1 antag -40
CN(CC(=O)Nc1ccc(Cl)cc1)C(=O)c1ccc(S(=O)(=O)Nc2ccccc2)cc1	none
COC(=O)c1ccccc1NC(=O)Cn1c(=O)n(CCCC(=O)NCCc2ccc(OC)c(OC)c2)c(=O)c2ccccc21	D1 antag -31.9
O=C(NCc1ccccc1Cl)c1ccc(NC(=O)N2CCSc3ccccc32)cc1	none
CC(C)(C)c1ccc(-c2nc3cc(NC(=O)c4cccc(Br)c4)ccc3o2)cc1	none
Cc1cc(C)n(-c2nc3nonc3nc2Nc2cccc(C)c2C)n1	D1 antag -32
O=C(Nc1nc2n(n1)C(c1ccccc1)C=C(c1ccc(Cl)cc1)N2)c1ccco1 (stereo not given)	D1 ag 47
Cc1ccc(O)c(NC(=O)c2cc([N+](=O)[O-])ccc2Cl)c1	D1 antag -30
Cc1ccccc1-n1c(Cn2c(=O)sc3ccccc32)nnc1SCC(=O)N1CCOCC1	D1 antag -38 (no result: D1 potentiator)
CN(C(=O)COC(=O)c1ccccc1Nc1ccccc1)C1CCS(=O)(=O)C1 (stereo not given)	none
Cc1nc(N2CCOCC2)c2c(C(=O)N(C)Cc3ccccc3)c(C)oc2n1	none
Cc1nn(-c2ccc(F)cc2F)c2c1-c1nc(N3CCCC3)ncc1CC2	D1 antag -42
CCOc1ccc(Nc2nc(Nc3ccc(OCC)cc3)nc(N3CCOCC3)n2)cc1	TRHR PAM 35
Cc1ccc(-n2nnnc2CNC(=O)C2CC(=O)N(c3ccc(F)cc3)C2)cc1C (stereo not given)	none
C=C(C)CN1C(=O)c2ccccc2C1=O	none (no result: D1 antag)
Nc1c(C(=O)Nc2ccc(F)cc2)sc2nc(-c3cccs3)cc(C(F)(F)F)c12	D1 antag -44.1, D1 ag 265.5, TRHR ag 100.2
CCN(Cc1ccccc1)C(=O)CN1C(=O)NC(CC)(c2ccc(F)cc2)C1=O (stereo not given)	TRHR PAM 31
COc1cc(C(=O)OCc2cc(=O)n3nc(C4CCCCC4)sc3n2)cc(OC)c1OC	none
CCOC(=O)c1c(C)[nH]c(C)c1S(=O)(=O)N1CCC(C(=O)Nc2ccc(OCC)cc2)CC1	none
